From PubChem BioAssay (NCATS)
Values joined by “and” are separate entries in the source; they are usually repeats but may differ in a detail not shown here. Identical values can stand only once. Results filed as inconclusive are left out. A structure can be active in one record and inactive in another. Active and inactive are the calls of the source. The call rests on the fitted dose curve; in most records, active means well fitted curve in the direction sought with a large enough effect; inconclusive means small, poorly fitted or top-dose-only effect, or another doubt; inactive means no such curve, though single readings can be large; an effect the other way counts as inactive or inconclusive.

Tests used:
[1] = tested on: SC27B; experiment: qHTS profiling for inhibitors of Plasmodium falciparum proliferation (AID 504749);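 further: 0% = DMSO vehicle and full inhibition = artemisinin control; nearly all actives have a fitted effect of over 60% in size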; details: P. falciparum in erythrocytes, SYBR Green DNA, 72 h; series mostly up to 28.7 µM
Procedure, shortened: (§1)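 Readout was DNA-dye fluorescence from lysed cultures, ex 485/em 535 nm. Parasitized red cells had grown 72 h with compound; data scaled between 0.29 uM artemisinin and DMSO wells and corrected using vehicle-only plates.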

[2] = tested on: TAB109; experiment: as above; details: P. falciparum in erythrocytes, SYBR Green DNA, 72 h; series mostly up to 28.7 µM
Procedure, shortened: as §1

[3] = tested on: TAB113; experiment: as above; details: P. falciparum in erythrocytes, SYBR Green DNA, 72 h; series mostly up to 28.7 µM
Procedure, shortened: as §1

[4] = tested on: W2; experiment: as above; details: P. falciparum in erythrocytes, SYBR Green DNA, 72 h; series mostly up to 28.7 µM
Procedure, shortened: as §1

[5] = tested on: CRL-7250; experiment: Cytotoxic Profiling of Annotated Libraries Using Quantitative High-Throughput Screening (AID 1296008); details: Five cell lines viability, CellTiter-Glo ATP luminescence, 48-72 h; max response: stronger effect = lower value; further: nearly all actives have a fitted effect of over 60% in size; further: potency means the concentration at half of the fitted maximal effect; on max response: on the % scale 0 is the no-effect control and ±100 the full control effect
Procedure, shortened: (§2)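 Cells exposed to compounds for 48 or 72 hr at 37 degrees Celsius. Viability read as ATP-coupled luminescence with CellTiter-Glo after 10 min at room temperature.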

[6] = tested on: HEK293; experiment: as above; details: Five cell lines viability, CellTiter-Glo ATP luminescence, 48-72 h; max response: stronger effect = lower value
Procedure, shortened: as §2

[7] = tested on: HaCat; experiment: as above; details: Five cell lines viability, CellTiter-Glo ATP luminescence, 48-72 h; max response: stronger effect = lower value
Procedure, shortened: as §2

[8] = tested on: KB-3-1; experiment: as above; details: Five cell lines viability, CellTiter-Glo ATP luminescence, 48-72 h; max response: stronger effect = lower value
Procedure, shortened: as §2

[9] = tested on: NIH3T3; experiment: as above; details: Five cell lines viability, CellTiter-Glo ATP luminescence, 48-72 h; max response: stronger effect = lower value
Procedure, shortened: as §2

[10] = tested on: HACAT; experiment: qHTS assay to identify novel small-molecules to repurpose for Merkel cell carcinoma treatment (AID 1296009); details: MCC and control cell lines, CellTiter-Glo viability, 72 h; at 44.8 µM (top of the series) unless noted; further: nearly all actives have a fitted effect of over 60% in size; further: potency means the concentration at half of the fitted maximal effect
Procedure, shortened: (§3)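 Cells were incubated with compound for 72 hr at 37 degree celsius before CellTiter-Glo addition. Luminescence was normalized with no-cell wells as full cytotoxicity and DMSO as baseline.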

[11] = tested on: MCC-13; experiment: as above; details: MCC and control cell lines, CellTiter-Glo viability, 72 h; series mostly up to 46 µM
Procedure, shortened: as §3

[12] = tested on: MCC-26; experiment: as above; details: MCC and control cell lines, CellTiter-Glo viability, 72 h; series mostly up to 46 µM
Procedure, shortened: as §3

[13] = tested on: MKL-1; experiment: as above; details: MCC and control cell lines, CellTiter-Glo viability, 72 h; series mostly up to 46 µM
Procedure, shortened: as §3

[14] = tested on: MKL-2; experiment: as above; details: MCC and control cell lines, CellTiter-Glo viability, 72 h; series mostly up to 46 µM
Procedure, shortened: as §3

[15] = tested on: NIH3T3; experiment: as above; details: MCC and control cell lines, CellTiter-Glo viability, 72 h; at 44.8 µM (top of the series) unless noted
Procedure, shortened: as §3

[16] = tested on: UISO; experiment: as above; details: MCC and control cell lines, CellTiter-Glo viability, 72 h; series mostly up to 46 µM
Procedure, shortened: as §3

[17] = tested on: WaGa; experiment: as above; details: MCC and control cell lines, CellTiter-Glo viability, 72 h; series mostly up to 46 µM
Procedure, shortened: as §3

[18] = tested on: C33A; experiment: Primary qHTS to identify gynecologic anti-cancer compounds using libraries of approved drugs and bioactive compounds (AID 1345084); details: Gynecologic cancer cell panel viability, ATPlite luminescence, 48 h; series mostly up to 57.5 µM; further: on the % scale 0 is the no-effect control and ±100 the full control effect; nearly all actives have a fitted effect of over 55% in size
Procedure, shortened: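 Cytotoxicity screen measuring ATP content by luciferase luminescence. Each compound is applied at five concentrations for 48 h at 37 C with 5% CO2.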

[19] = tested on: TAB165; experiment: qHTS profiling for inhibitors of Plasmodium falciparum proliferation (AID 504749);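 further: 0% = DMSO vehicle and full inhibition = artemisinin control; nearly all actives have a fitted effect of over 60% in size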; details: P. falciparum in erythrocytes, SYBR Green DNA, 72 h; series mostly up to 28.7 µM
Procedure, shortened: as §1

[20] = tested on: HEK293T; experiment: qHTS assay to identify novel small-molecules to repurpose for Merkel cell carcinoma treatment (AID 1296009); details: MCC and control cell lines, CellTiter-Glo viability, 72 h; at 44.8 µM (top of the series); further: nearly all actives have a fitted effect of over 60% in size; further: potency means the concentration at half of the fitted maximal effect
Procedure, shortened: as §3

NS(=O)(=O)c1cc2c(cc1Cl)NC=NS2(=O)=O
inactive: Potency [1] | Potency [2] | Potency [3] | Potency [4] | max response [5] -0.778% and -4.67% | max response [6] -4.01% and 0.386% | max response [7] -11.6% | outcome [7] | max response [8] -5.96% | outcome [8] | max response [9] 3.94% | outcome [9] | outcome [10] | Potency [11] | Potency [12] | Potency [13] | Potency [14] | outcome [15] | Potency [16] | Potency [17] | Potency [18]

S=C(NCc1ccc2c(c1)OCO2)N1CCN(c2ncnc3c2oc2ccccc23)CC1
inactive: max response [5] -64.3% | max response [7] -0.756% and -9.04% | max response [9] -27.2% | Potency [11] | Potency [12]
active: Potency [5] 1.46 µM | Potency [6] 340 nM and 4.11 µM

Cc1cnc(Nc2ccc(OCCN3CCCC3)cc2)nc1Nc1cccc(S(=O)(=O)NC(C)(C)C)c1
inactive: max response [6] 0.504% | max response [7] 2.79% | max response [8] 5.89% | outcome [9] | Potency [11] | Potency [12] | Potency [13] | outcome [15] | Potency [16] | Potency [17]
active: Potency [5] 3.72 µM | Potency [6] 5.17 µM | Potency [7] 5.8 µM | Potency [8] 6.51 µM

N=c1nc(N2CCCCC2)cc(N)n1O
inactive: Potency [1] | Potency [2] | Potency [3] | Potency [19] | Potency [4] | max response [5] -9.52% and -1.74% | max response [6] 3.36% | outcome [6] | outcome [7] | max response [9] 3.13% | outcome [9] | outcome [10] | outcome [20] | Potency [11] | Potency [12] | Potency [13] | Potency [14] | outcome [15] | Potency [16] | Potency [17] | Potency [18]

NC(=O)c1cnccn1
inactive: Potency [1] | Potency [2] | Potency [3] | Potency [19] | Potency [4] | max response [5] 3.02% and 1.22% | max response [6] -0.963% | outcome [6] | max response [7] -6.4% | outcome [7] | max response [8] -14% | outcome [8] | max response [9] 3.86% and 2.38% | outcome [10] | outcome [20] | Potency [11] | Potency [12] | Potency [13] | Potency [14] | Potency [16] | Potency [17] | Potency [18]

Cc1cn[nH]c1
inactive: Potency [1] | Potency [2] | Potency [3] | Potency [19] | Potency [4] | max response [5] -13.4% | outcome [6] | max response [7] -8.18% | outcome [7] | max response [8] 12.8% | outcome [8] | max response [9] 3% | outcome [10] | outcome [20] | Potency [11] | Potency [12] | Potency [14] | Potency [18]
inactive and 5.9 µM (active): Potency [13]
inactive and 1.87 µM (active): Potency [17]
active: Potency [5] 5.26 µM | Potency [6] 4.69 µM
inactive and 2.96 µM (active): Potency [16]

c1ccc([C@H]2CN3CCSC3=N2)cc1
inactive: max response [5] -3.88% and 4.82% | max response [6] -11.1% | outcome [6] | max response [7] 1.22% | outcome [7] | max response [8] -2.88% and 1.89% | max response [9] 1.43% and 2.53% | outcome [10] | outcome [20] | Potency [11] | Potency [12] | Potency [13] | Potency [14] | Potency [16] | Potency [17] | Potency [18]

CCc1ccc(CCOc2ccc(CC3SC(=O)NC3=O)cc2)nc1 (centres undefined)
inactive: Potency [1] | Potency [2] | Potency [3] | Potency [19] | Potency [4] | max response [5] -4.18% and 2.83% | max response [6] -6.03% | outcome [6] | outcome [7] | max response [8] -8.26% and 7.14% | max response [9] 0.801% | outcome [9] | outcome [10] | outcome [20] | Potency [11] | Potency [12] | Potency [13] | Potency [14] | outcome [15] | Potency [16] | Potency [17] | Potency [18]

CC(=O)Oc1ccccc1C(=O)O
inactive: Potency [1] | Potency [2] | Potency [3] | Potency [19] | Potency [4] | max response [5] 0.351% and -4.5% | max response [6] 1.6% | outcome [6] | outcome [7] | max response [8] -12% and 2.14% | max response [9] 0.988% and 3.48% | outcome [10] | outcome [20] | Potency [11] | Potency [12] | Potency [13] | Potency [14] | Potency [16] | Potency [17] | Potency [18]

C[C@H](NC(=O)Cc1cc(F)cc(F)c1)C(=O)N[C@@H]1C(=O)N(C)c2ccccc2-c2ccccc21
inactive: outcome [5] | max response [6] -10.7% | max response [7] -1.56% | outcome [7] | max response [8] 1.83% | outcome [8] | max response [9] -12.2% and -1.62% | outcome [10] | Potency [11] | Potency [12] | Potency [13] | Potency [16] | Potency [18]
